The full list was thinned out, with hits kept by preference.
HIV RNase H inh = HIV-1 RT RNase H inhibitors, primary screen, biochemical, fluorescence. Gag-Pol polyprotein (Human immunodeficiency virus type 1 group M subtype B (isolate …. RT-RNase H RNA/DNA duplex cleavage. inhibition, % at 10 µM. 65,000 tested, 1.9% active. AID 565, 2006; in the data active means inhibition above about 50%
RmlC RmlD mix = RmlC and RmlD coupled enzyme inhibitors, primary screen, biochemical, 384-well, compound mixtures, retest; inhibition, % at 5.5 µM; AID 1532, 2009; 110,000 tested, 0.39% active; RmlC/RmlD coupled enzyme inhibition, 384-well mixture HTS; in the data active means inhibition above about 30%, passing the limit was not always enough
The depositor's hits bear a star.

Screening CN1C(=S)SC(C)(NO)C1(C)C (configuration not stated) returned HIV RNase H inh 51* and RmlC RmlD mix -9.
For O=C(c1ccc2c(c1)OCO2)N1CCC2(CC1)Oc1ccc(Cl)cc1C(=O)C21CC(c2ccc(Cl)cc2)=NO1 (configuration not stated) the results were RmlC RmlD mix 6.
For COc1ccc(-c2cc3nc4n(c(=O)c3s2)CCC4)cc1 the results were HIV RNase H inh -44 and RmlC RmlD mix 50*.
For COc1ccc(N2CCn3c2nc2c3c(=O)n(CCCc3ccccc3)c(=O)n2C)cc1 the results were HIV RNase H inh 60*.
Screening Cn1c(C(=O)N2CCN(C(=O)c3ccco3)CC2)cc2c(=O)n3ccccc3nc21 returned HIV RNase H inh -1 and RmlC RmlD mix 96*.
CCc1ccc(N2CSC3=C(C#N)C(c4cccs4)CC(=O)N3C2)cc1 (configuration not stated) was read as HIV RNase H inh 54* and RmlC RmlD mix 9.
`CC1(C)Cc2cccc(OCC(=O)Nc3cccnc3Cl)c2O1` gave RmlC RmlD mix 5.
For Cc1ccc(C(O)(COC(=O)C(C)C)COC(=O)C(C)C)c(O)c1 the results were RmlC RmlD mix 0.
`COc1cc(S(=O)(=O)n2nc(C)cc2C)c(OC)cc1Cl` gave RmlC RmlD mix -90.
O=c1c2cc(N3CCOCC3)ccc2[nH]c(=S)n1Cc1ccco1 was read as HIV RNase H inh 55* and RmlC RmlD mix -49.
Screening CCN1CCN(C(=O)c2cc3c(=O)n4ccccc4nc3n2Cc2ccccc2)CC1 returned HIV RNase H inh 1.
`CCn1c(O)c(C=Nc2ccccc2)oc1=S` gave HIV RNase H inh 54* and RmlC RmlD mix -16.
Screening CCCOc1ccc(N2C(=O)CC(N(O)c3ccccc3)C2=O)cc1 (configuration not stated) returned HIV RNase H inh -11 and RmlC RmlD mix 10.
Screening Cc1c(C)c2cc(Cl)c(O)c(CN3CCCC(C)C3)c2oc1=O (configuration not stated) returned HIV RNase H inh -1 and RmlC RmlD mix 112*.
For Nc1ccc(-c2nc3ccccc3[nH]2)cc1 the results were HIV RNase H inh -1 and RmlC RmlD mix 19.
`Nn1c(SC/C=C/c2ccccc2)nnc1-c1ccncc1` gave HIV RNase H inh 52*.
For Cn1c(COc2ccc3ccccc3c2)nnc1SCC(=O)OC1CCCCC1 the results were RmlC RmlD mix 8.
`CCOC(=O)[C@@H]1[C@H]2COc3ccccc3[C@@H]2N2C(=O)N(c3ccc(C(F)(F)F)cc3)C(=O)[C@]12C` gave RmlC RmlD mix -13.
Screening CCOC(=O)CSc1nnc(-c2ccccc2OC)o1 returned HIV RNase H inh -8 and RmlC RmlD mix 9.
Screening COc1ccc(Cn2c3nc4ccccc4nc3c3c(=O)n(Cc4ccco4)c(C)nc32)cc1 returned HIV RNase H inh 62*.
`CCCc1cc(=O)oc2c(CN3CCCC3)c(O)c(Cl)cc12` gave HIV RNase H inh 2 and RmlC RmlD mix 59*.
`CCc1ccc(NC(=O)CCn2ccnc2C)cc1` gave RmlC RmlD mix 144.
For CCC(c1nnc(SCC(=O)NCCc2ccc(Cl)cc2Cl)o1)N(C)C (configuration not stated) the results were HIV RNase H inh 51* and RmlC RmlD mix 9.
For CCOC(=O)NC1(Nc2ccc(Cl)cn2)Oc2ccccc2O1 the results were HIV RNase H inh 57* and RmlC RmlD mix 6.
Screening Cc1cccc(NC(=O)CSc2nnc(-c3ccc(S(=O)(=O)N4CCCC4)cc3)o2)c1 returned HIV RNase H inh 3 and RmlC RmlD mix -5.
`O=c1[nH]c2ccccc2n1CCCSc1cnc2ccccc2n1` gave HIV RNase H inh -33 and RmlC RmlD mix 18.
O=C1CC(Sc2nnc(-c3ccccc3O)o2)C(=O)N1c1ccccc1 (configuration not stated) was read as HIV RNase H inh 55*.
CC(C)c1ccc(-c2c(C#N)c(N)nc(SCC(=O)N3CCCCCC3)c2C#N)cc1 was read as RmlC RmlD mix 2.
For O=C(COC(=O)CCC(=O)c1cccs1)Nc1cc(S(=O)(=O)N2CCOCC2)ccc1Cl the results were RmlC RmlD mix 14.
Screening CCOC(=O)c1sc(NC(=O)CSc2nc3c(cc2C#N)CCCCC3)c(C#N)c1C returned RmlC RmlD mix -1.
For CCOC(=O)c1ccc2c(c1)nc(COc1ccc(OC)cc1)n2CC the results were RmlC RmlD mix 2.
COc1ccc(C2CC(=O)C(C=NCCN3CCN(C(C)=O)CC3)=C(O)C2)cc1 (configuration not stated) was read as RmlC RmlD mix 11.
`Cc1cc(NC(=O)c2ccc(S(=O)(=O)N3CCOCC3)cc2)nc2c1c(=O)oc1ccccc12` gave HIV RNase H inh 41.
Screening COc1cccc(/C=N/n2c(N)c(S(=O)(=O)c3cccs3)c3nc4ccccc4nc32)c1OC returned RmlC RmlD mix -28.
Screening Cc1ccc(Nc2nnc(SCC(=O)NCc3ccco3)s2)cc1 returned HIV RNase H inh 4 and RmlC RmlD mix -12.
For COc1ccc(-c2nnc(SCC(=O)c3cccs3)o2)cc1 the results were HIV RNase H inh 0 and RmlC RmlD mix -2.
Screening N#CCSc1nc2c(cc1C#N)CCCC2 returned HIV RNase H inh -17 and RmlC RmlD mix 0.
CCN=C(NCC)SC1CC(=O)N(c2ccc(F)cc2)C1=O (configuration not stated) was read as RmlC RmlD mix -10.
`COc1cccc(N2[C@@H](CC(=O)O)c3ccc(/C=C/C(=O)O)cc3S2(=O)=O)c1` gave RmlC RmlD mix -20.
Screening COCCNC(=O)c1onc(CSc2ccc(F)c(F)c2)c1C(=O)NCCOC returned RmlC RmlD mix -4.
For CCO[C@@H]1OC(C(=O)Nc2ccccc2)=C[C@H](c2csc3ccccc23)[C@H]1CCCO the results were RmlC RmlD mix 11.
Screening Cc1c(C(=O)N2CCCc3ccccc32)oc2ccc(S(=O)(=O)N3CCOCC3)cc12 returned HIV RNase H inh -74 and RmlC RmlD mix -3.
For NC(=O)CC(NC(=O)Cc1cccc2ccccc12)c1ccc(N2CCc3ccccc3C2)c([N+](=O)[O-])c1 (configuration not stated) the results were RmlC RmlD mix -10.
CCCCOc1ccc(-c2c(C#N)c(N)nc(SCC(N)=O)c2C#N)cc1 was read as HIV RNase H inh 63* and RmlC RmlD mix 4.
CN(C(=O)c1cccnc1)c1nnc(-c2cccnc2)s1 was read as HIV RNase H inh 66* and RmlC RmlD mix 3.
`CCNC(=O)c1c(N)sc2c1CCCCC2` gave HIV RNase H inh 57* and RmlC RmlD mix 68.
`COc1ccc(-c2cc(C(=O)O)c3c(C)nn(-c4ccccn4)c3n2)cc1` gave RmlC RmlD mix 28.
`Cc1cc(C)c(C)c(C(=O)CSc2nnc(-c3ccc4[nH]c(C)c(C)c4c3)o2)c1C` gave RmlC RmlD mix -13.
For C/C=C/C(=O)Nc1cccc(C2=NOC3(C2)C[C@H](C(N)=O)N(C(=O)c2ccccc2C(=O)c2ccccc2)C3)c1 (some centres not stated) the results were RmlC RmlD mix -6.
Screening Cc1ccc(NCN2C(=O)C3C4C=CC(C4)C3C2=O)cc1 (configuration not stated) returned HIV RNase H inh -11 and RmlC RmlD mix 9.
Screening COc1ccc(-c2cc(C(F)(F)F)n3nc(C(=O)Nc4cc(C)on4)cc3n2)cc1OC returned HIV RNase H inh -14.
`O=C(NCCCN1CCCC1=O)c1cccc(C(F)(F)F)c1` gave HIV RNase H inh 5 and RmlC RmlD mix -5.

High-throughput results as filed in PubChem BioAssay.
